CendR NRP1 mod = modulators of CendR peptide binding to NRP-1, primary screen, biochemical, fluorescence polarization, uHTS; inhibition, % at 25 µM; 360,000 tested, 0.85% active; FAM-RPARPAR peptide binding to NRP-1;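 active means inhibition or corrected inhibition above about 18%, plus a signal ratio from 0.5 to 1.5, limit read from the data, passing the limit was not always enough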
APOBEC3A inh = APOBEC3A ssDNA deaminase inhibitors, primary screen, selectivity assay for APOBEC3G inhibitor project, biochemical, FAM/TAMRA oligo cleavage fluorescence. DNA dC->dU-editing enzyme APOBEC-3A (Homo sapiens), P31941. AID 493011, 2011. recombinant A3A, FAM/TAMRA ssDNA deamination fluorescence. inhibition, % at 20 µM. 330,000 tested, 0.41% active;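 active means at least 40% inhibition at 20 µM here, with at most 30% in a related deaminase screen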
ADAM10 inh = human ADAM10 inhibitors, primary screen, biochemical, QFRET, HTS. Disintegrin and metalloproteinase domain-containing protein 10 (Homo sapiens), O14672. AID 720582, 2013. recombinant ADAM10, EDANS/DABCYL FRET peptide cleavage, 3 h. 370,000 tested, 0.62% active. inhibition, % at 7 µM;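 active means inhibition above a per-campaign cutoff equal to the mean of compounds falling between control-based bounds plus 3 SD, cut at about 20% in these data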
Target sequence (O14672 214-748 limits assumed): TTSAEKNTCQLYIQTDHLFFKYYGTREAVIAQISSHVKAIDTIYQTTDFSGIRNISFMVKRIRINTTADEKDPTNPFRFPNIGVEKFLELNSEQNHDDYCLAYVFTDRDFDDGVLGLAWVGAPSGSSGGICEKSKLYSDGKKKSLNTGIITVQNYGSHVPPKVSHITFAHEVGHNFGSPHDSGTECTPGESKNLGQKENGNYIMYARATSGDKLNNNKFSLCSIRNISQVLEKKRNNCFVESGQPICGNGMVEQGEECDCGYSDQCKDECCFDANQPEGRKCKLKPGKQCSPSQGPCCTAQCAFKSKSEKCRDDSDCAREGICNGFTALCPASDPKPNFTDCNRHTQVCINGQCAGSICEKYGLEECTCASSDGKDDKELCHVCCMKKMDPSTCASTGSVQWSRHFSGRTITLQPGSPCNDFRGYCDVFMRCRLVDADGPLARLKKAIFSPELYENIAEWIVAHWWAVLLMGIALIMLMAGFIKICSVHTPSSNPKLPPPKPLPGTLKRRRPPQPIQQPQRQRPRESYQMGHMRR
ADAM17 inh = ADAM17 inhibitors, primary screen, biochemical, QFRET; Disintegrin and metalloproteinase domain-containing protein 17 (Homo sapiens), P78536; recombinant ADAM17, EDANS/DABCYL FRET peptide cleavage; inhibition, % at 6.95 µM; 370,000 tested, 0.83% active; AID 720648, 2013;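 active means inhibition above the mean of compounds lying between control limits plus 3 SD, set per campaign, cut at about 8.5% in these data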
A3G deaminase = APOBEC3G DNA deaminase inhibitors, primary screen, biochemical, fluorescence, single-stranded DNA substrate, uHTS. inhibition, % at 20 µM. AID 493012, 2011. recombinant A3G, ssDNA deamination FAM/TAMRA fluorescence. DNA dC->dU-editing enzyme APOBEC-3G (Homo sapiens), Q9HC16. 330,000 tested, 0.28% active;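 active means inhibition of at least 40% at 20 µM, with no more than 30% in the related APOBEC3A deaminase screen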
ADAM10 confirm = human ADAM10 inhibitors, confirmation, biochemical, QFRET, triplicate. shares compounds with ADAM10 inh. ADAM10 QFRET peptide cleavage, EDANS fluorescence. inhibition, % at 6.95 µM. 2,100 tested, 1% active;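 active means inhibition above about 20% chosen separately for each screening run, limit read from the data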
ADAM17 ctr = ADAM17 inhibitors, counter-screen for ADAM10 exosite inhibitor project, biochemical, QFRET, high throughput; inhibition, % at 6.95 µM; ADAM17 QFRET peptide cleavage, EDANS fluorescence; shares compounds with ADAM10 inh; AID 743214, 2013; 2,100 tested, 0.5% active;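 active means mean triplicate inhibition above the solvent-only control wells' mean plus 3 SD, cut at about 12% in these data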
ADAM10 ctr = ADAM10 inhibitors, counter-screen for ADAM17 exosite inhibitor project, biochemical, FRET, human ADAM10; shares compounds with ADAM17 inh; recombinant ADAM10, EDANS/DABCYL FRET peptide cleavage, 3 h; inhibition, % at 6.95 µM; 2,900 tested, 47% active; AID 743256, 2014;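 active means mean inhibition over the triplicate runs exceeds the activity threshold set in the earlier primary screen, cut at about 20% in these data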
ADAM17 confirm = ADAM17 inhibitors, hit retest, confirmation, biochemical, QFRET peptide cleavage. shares compounds with ADAM17 inh. recombinant ADAM17, EDANS/DABCYL QFRET peptide cleavage. inhibition, % at 6.95 µM. 2,900 tested, 65% active. AID 743257, 2014;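 active means mean inhibition across replicates above the hit cutoff set in the primary screen, cut at about 8.5% in these data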
Numbers stand for hits; n = inactive; x = no result given. This is a sample that favours compounds with a hit; in the whole collection about 2.4% have one here.

SMILES	CendR NRP1 mod	APOBEC3A inh	ADAM10 inh	ADAM17 inh	A3G deaminase	ADAM10 confirm	ADAM17 ctr	others
COc1ccc(NC(=O)c2ccc(-c3ccccc3)cc2)cc1NS(=O)(=O)c1ccc(F)cc1	n	n	24.2	n	n	30.8	n
O=C(OC(c1ccc(NS(=O)(=O)c2ccccc2)cc1)(C(F)(F)F)C(F)(F)F)c1ccccc1	n	n	32.1	13.3	n	n	n	ADAM10 ctr=35.5;ADAM17 confirm=18.3
COc1cc(Sc2ccc(C)cc2)c(OC)cc1N	n	n	29.7	n	n	n	n
NC(=O)CC(NC(=O)c1ccc(Br)cc1)c1ccc(N2CCCCCC2)c([N+](=O)[O-])c1 (centres undefined)	n	n	22	12	n	n	n	ADAM10 ctr=n;ADAM17 confirm=n
COc1ccc(S(=O)(=O)NC(=O)C2(C)CCN2C(=O)Cc2ccccc2Cl)cc1 (centres undefined)	n	x	85.8	n	x	n	n
CC(O/N=C/c1ccccc1OC(F)F)C(=O)Nc1cccc(S(=O)(=O)N2CCOCC2)c1 (centres undefined)	n	n	19.8	10.1	n	n	n	ADAM10 ctr=n;ADAM17 confirm=n
Oc1cc2c(cc1C(c1ccc(Cl)c(Cl)c1)N1CCCC1)OCO2 (centres undefined)	n	n	27	n	n	n	n
CN(C)C=Nc1nc2c(Br)ccc(Br)c2cc1C(=O)NCC(C)(C)C	x	x	n	n	x	x	x
CC(C)c1[nH]nc2c1C(c1ccc3c(c1)OCO3)NC2=O (centres undefined)	x	x	n	n	x	x	x
OC(c1ccc(F)c(F)c1)c1nc(-c2cccc(C(F)(F)F)c2)cs1 (centres undefined)	n	x	25.8	9.4	x	n	n	ADAM10 ctr=n;ADAM17 confirm=13.7
O=C(NCCNC(=O)c1cc(OCC(F)(F)F)ccc1OCC(F)(F)F)Nc1cccc(C(F)(F)F)c1	n	n	37.1	12.2	n	n	n	ADAM10 ctr=24.4;ADAM17 confirm=14.2
CC[C@@H](CCCc1ccc(OC)cc1)CCC(=O)N(c1ccccc1)c1ccccc1	x	x	n	n	x	x	x
Cc1ccc(OCC(=O)NNC(=O)C(=O)NC(C)(C)C)cc1	n	n	20.9	n	n	n	n
C[C@@H]1NS(=O)(=O)c2ccc(F)cc2O[C@@H]1c1ccccc1	x	x	n	n	x	x	x
CCC(=O)N1CCc2cc(S(=O)(=O)N3CCN(c4ccccc4)CC3)ccc21	n	n	n	n	n	x	x
CC(C)C[C@H](NC(=O)N1CCOCC1)C(=O)N1CCC[C@H]1C(=O)NCc1ccccc1	x	x	n	n	x	x	x
Clc1nssc1=Nc1ccccc1	n	x	x	x	x	x	x
C#CCCC(=O)Nc1sc2c(c1-c1nc3ccccc3s1)CCN(C(C)C)C2	x	x	n	n	x	x	x
COC(=O)C1CCN(C2CN(Cc3cn(Cc4ccc(C(F)(F)F)cc4)nn3)S(=O)(=O)C2)CC1 (centres undefined)	x	x	n	n	x	x	x
O=C(CSc1nnc(COc2ccc(F)cc2)o1)N1c2ccccc2CCc2ccccc21	n	n	20.1	n	n	n	n
[C-]#[N+][C@]12C(=O)[C@H](C=C(Cl)[C@@]1(C)C=C)C(C)(C)[C@H]1C(=O)N(C)c3cccc2c31	x	x	n	n	x	x	x
COc1ccc(C(=S)N2CCCCCC2)cc1	n	n	n	n	n	x	x
Cc1ccc(S(=O)(=O)Nc2ccc(C(OC(=O)c3ccccc3[N+](=O)[O-])(C(F)(F)F)C(F)(F)F)cc2)cc1	n	n	21.9	10.3	n	n	n	ADAM10 ctr=47.4;ADAM17 confirm=26.6
O=C(CSc1nc2ccc(NC(=O)c3ccccc3C(=O)O)cc2s1)Nc1c(Cl)cccc1Cl	n	n	20.4	n	n	n	n
Cc1ccc(S(=O)(=O)Nc2ccc(NC(=O)Nc3cccc(C(F)(F)F)c3)cc2)cc1	n	n	41.3	21.8	n	n	n	ADAM10 ctr=42.6;ADAM17 confirm=18.6
SMILES	CendR NRP1 mod	APOBEC3A inh	ADAM10 inh	ADAM17 inh	A3G deaminase	ADAM10 confirm	ADAM17 ctr	others
CCCCCCCC(=O)N[C@H]1CC[C@@]23CCCN2C(=O)CCC[C@H]3[C@H]1C	x	x	n	n	x	x	x
O=C(OCc1ccccc1Cl)c1cc([N+](=O)[O-])ccc1N1CCOCC1	n	n	19.9	n	n	n	n
COc1ccccc1Nc1nc(C)cc(C)n1	n	n	n	n	n	x	x
O=C(NCc1cccnc1)c1ccc(S(=O)(=O)Nc2ccccc2)cc1	n	n	n	n	n	x	x
Cc1nc2cc(NC(=O)N3CCN(c4ccccn4)CC3)ccc2o1	n	n	n	n	n	x	x
COc1ccc(C(O)c2nc(-c3cccc(C(C)C)c3)cs2)cc1 (centres undefined)	n	x	21.2	11.3	x	n	n	ADAM10 ctr=n;ADAM17 confirm=8.7
CCc1ccc(NC(=O)C2=CC(c3cccs3)=NS(=O)(=O)N2C)cc1	n	n	29.4	18.0	n	n	n	ADAM10 ctr=22.6;ADAM17 confirm=12.6
O=C(CCC(=O)Nc1ccccc1Cl)NNC(=S)Nc1ccccc1C(F)(F)F	n	n	28.3	n	n	n	n
C=CCc1cccc(CNc2nc3ccccc3n2C)c1O	n	n	20	11	n	n	n	ADAM10 ctr=32;ADAM17 confirm=17
CCOc1ccc(CCNC(=O)c2cc3sccc3n2Cc2cccc(C)c2)cc1OCC	x	x	n	n	x	x	x
O=C(CNC(=S)N(Cc1ccccc1)Cc1ccccc1F)NCCc1ccc(Cl)cc1	n	n	23.9	10.4	n	n	n	ADAM10 ctr=21.3;ADAM17 confirm=14.3
COC(=O)[C@]12C[C@H](CC(=O)N3CCOCC3)C(=O)N(Cc3cccc4ccccc34)C1=C[C@H](COCc1ccccc1)O[C@@H]2C	x	x	n	n	x	x	x
